Measurements from the supplement of paper PMC6555819.

How the values were obtained:
Assay in all cases: PBM binding z-score (relative to random genomic background probes); higher = stronger binding; sequences stand for … in GC…GCGATTGACAGCGTAGAATGAAGG
[1] = tested on: LXRa:RXRa (NR concentration 270 nM, RXRa partner concentration 90 nM)
Procedure, shortened: (§1)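 On custom Agilent 4×180K arrays, double-stranded probes with 34-nt variable regions carried direct-repeat seeds, single-nucleotide variants, half-site ablations or random human genomic background. Ligand-free nuclear receptor dimers were applied for 1 h, and binding was read with antibodies against each partner (one per run). Binding z-scores come from regression-normalized fluorescence, with the random background probes as reference.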

[2] = tested on: LXRa homodimer (NR concentration 270 nM)
Procedure, shortened: as §1

[3] = tested on: LXRb homodimer (NR concentration 270 nM)
Procedure, shortened: as §1

[4] = tested on: PPARa:RXRa (NR concentration 270 nM, RXRa partner concentration 90 nM)
Procedure, shortened: as §1

[5] = tested on: PPARg:RXRa (NR concentration 180 nM, RXRa partner concentration 90 nM)
Procedure, shortened: as §1

[6] = tested on: PPARg:RXRa 270nM:90nM, anti-RXR (NR concentration 270 nM, RXRa partner concentration 90 nM)
Procedure, shortened: as §1

[7] = tested on: PPARg:RXRa 30nM:10nM, anti-RXR (NR concentration 30 nM, RXRa partner concentration 10 nM)
Procedure, shortened: as §1

[8] = tested on: PPARg:RXRa 90nM:30nM, anti-RXR (NR concentration 90 nM, RXRa partner concentration 30 nM)
Procedure, shortened: as §1

[9] = tested on: PPARg:RXRa DBDmut IVT, anti-RXR (DBD mutation: RXRa K156A/R161A, NR concentration 270 nM, RXRa partner concentration 90 nM)
Procedure, shortened: as §1

[10] = tested on: PPARg:RXRa IVT, anti-PPARg (NR concentration 270 nM, RXRa partner concentration 90 nM)
Procedure, shortened: as §1

[11] = tested on: PPARg DBDmut:RXRa IVT, anti-PPARg (DBD mutation: PPARg1 K132A/R137A, NR concentration 270 nM, RXRa partner concentration 90 nM)
Procedure, shortened: as §1

[12] = tested on: PPARg DBDmut IVT, anti-PPARg (DBD mutation: PPARg1 K132A/R137A, NR concentration 270 nM)
Procedure, shortened: as §1

[13] = tested on: PPARg homodimer (NR concentration 180 nM)
Procedure, shortened: as §1

[14] = tested on: PXR:RXRa (NR concentration 270 nM, RXRa partner concentration 90 nM)
Procedure, shortened: as §1

[15] = tested on: PXR homodimer (NR concentration 270 nM)
Procedure, shortened: as §1

[16] = tested on: RARa:RXR (NR concentration 270 nM, RXRa partner concentration 90 nM)
Procedure, shortened: as §1

[17] = tested on: RARa homodimer (NR concentration 270 nM)
Procedure, shortened: as §1

[18] = tested on: RARb:RXRa (NR concentration 270 nM, RXRa partner concentration 90 nM)
Procedure, shortened: as §1

[19] = tested on: RARb homodimer (NR concentration 270 nM)
Procedure, shortened: as §1

Row | Sequence | PBM binding z-score [1] | PBM binding z-score [2] | PBM binding z-score [3] | PBM binding z-score [4] | PBM binding z-score [5] | PBM binding z-score [6] | PBM binding z-score [7] | PBM binding z-score [8] | PBM binding z-score [9] | PBM binding z-score [10] | PBM binding z-score [11] | PBM binding z-score [12] | PBM binding z-score [13] | PBM binding z-score [14] | PBM binding z-score [15] | PBM binding z-score [16] | PBM binding z-score [17] | PBM binding z-score [18] | PBM binding z-score [19]
1 | CCTTACGGGTAACGAGGTTATAGCACGACGAGCG | 0.424 | -0.553 | -0.211 | 1.62 | 1.49 | 1.14 | 0.156 | 0.641 | 1.07 | 1.82 | -0.344 | -1.05 | 0.604 | 0.822 | 0.153 | 1.3 | 0.476 | 0.589 | 0.484
2 | CGAACAAGGTCATTGACAGGACAGTGAATAGTAA | 5.4 | 1.2 | 1.12 | 5.93 | 5.6 | 5.66 | 2.36 | 4.75 | 4.08 | 4.81 | 1.05 | 0.903 | 2.11 | 4.12 | 1.79 | 4.28 | 1.42 | 5 | 3.92
3 | AGCGAAAGGTCGAGGTGAGTATAGAGAAAGGGAA | 3.18 | -0.189 | -0.246 | 4.51 | 3.81 | 4.31 | 1.4 | 3.37 | 0.228 | 2.26 | 0.0948 | 0.386 | 1.75 | 2.52 | 0.259 | 3.19 | 0.743 | 4.03 | 2.64
4 | TATAAAGGGTCAAAGGCCAGAGTACGAATGTCGA | 6.68 | 2.98 | 3.14 | 6.43 | 8.34 | 7.5 | 6.09 | 7.52 | 2.57 | 4.93 | 2.86 | 2.33 | 3.29 | 4.36 | 0.699 | 5.99 | 1.64 | 5.27 | 4.32
5 | CGAACTAGGTCGAGGACAGTGAATCTCCGCACGC | -0.0944 | -0.716 | -0.651 | 1.75 | 2.03 | 1.98 | 0.0747 | 1.23 | 5.71 | 5 | 0.082 | -0.0951 | -0.11 | -0.012 | -0.207 | 0.419 | -0.18 | 1.64 | 1.18
6 | CAAACTAGGTCACGAGAGGTCAAAGTCGAATGAC | 8.28 | 8.5 | 2.4 | 6.78 | 10.7 | 8.59 | 6.83 | 8.87 | 8.71 | 9.18 | 3.71 | 4.06 | 5.24 |  | 3.95 | 7.58 | 2.65 | 5.51 | 5.6
7 | TCTGCTAGGTCATCGATGGTCAGCTAATCTGCTA | 3.21 | -0.333 | -0.256 | 3.2 | 1.74 | 3.32 | 1.82 | 2.45 | 3.54 | 4.24 | 0.105 | -0.541 | 0.22 | 1.81 | -0.703 | 2.07 | -1.04 | 4.02 | 3.19
8 | AGTCAAAGTGCATCTAGGTAACGTAAGATATGCT | 0.188 | -0.289 | -0.415 | 1.21 | 2 | 2.08 | 0.727 | 1.47 | 0.592 | 2.46 | 0.878 | 0.653 | 0.197 | 0.516 | 0.154 | 0.595 | -0.00454 | 1.53 | 0.456
9 | ATCGAAAGGTCGACGCGGTGAGTATACACCGTTT | 3.4 | -0.127 | 0.391 | 3.97 | 2.07 | 2.54 | 0.887 | 1.8 | -0.0451 | 1.36 | 0.788 | 0.177 | 1.39 | 2.07 | -0.368 | 3 | 0.192 | 3.72 | 2.45
10 | ATCGAAAGGTCGACGAGGTGAGTAAACACCGTTT | 3.58 | 0.0172 | 0.228 | 4.51 | 2.6 | 3.59 | 1.02 | 2.3 | 0.114 | 1.85 | 0.135 | 1.17 | 1.63 | 3.05 | 0.324 |  | 0.378 | 3.85 | 2.98
11 | AGAACGAGGTCACGCTGAGTTGATAGCAGAGTAG | 6.2 | 0.912 | 0.705 | 6.34 | 9.52 | 8.1 | 6.32 | 7.52 | 6.78 | 7.41 | 3.83 | 1.29 | 4.17 |  | 2.35 | 6.71 | 1.26 |  | 4.38
12 | GCTGCTAGGTCAACTGATGGTCACCTAAAGCTCG | 3.3 | 0.787 | 0.117 | 3.99 | 3.2 | 3.59 | 0.832 | 2.56 | 5.16 | 4.59 | -0.0462 | -0.599 | 1.66 | 2.06 | -0.358 | 3.26 | 0.182 | 4.24 | 3.93
13 | GGAACGAGGTCAAGTTGATAGCAGAGTTTGATGG | 6.21 | 2.03 | 2.13 | 6.38 | 7.7 | 6.96 | 4.31 | 6.52 | 6.19 | 6.52 | 2.59 | 0.598 | 3.81 | 5.86 | 2.91 | 5.81 | 2.1 |  | 4.59
14 | CCTACTCGGCCAAAAAGGTCATTGATGCCGATAA | 4.55 | 4.59 | 0.927 | 4.87 | 1.91 | 3.11 | 0.833 | 2.27 | 1.1 | 2.03 | -0.62 | -0.0585 | 3.26 | 4.83 | 3.27 | 4.83 | 1.71 | 4.07 | 4.59
15 | TGTCAACGTTCAAAGGTAACGTAAGTATCCACAC | 0.794 | -0.182 | 0.0417 | 1.49 | 2.58 | 2.69 | 1.18 | 2.07 | -0.155 | 1.78 | 0.941 | 0.758 | 0.252 | 0.578 | -0.0241 | 1.36 | 0.107 | 1.46 | 1
